Compounds without any hit were thinned out: in the full panel of roughly 83,000, 20% have a hit.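 Compound tested at a single concentration for 48 hours in 96-well plates; a percent growth value below 10 was scored as active.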 Active and inactive are the calls of the source.

The subject of the assay is SW-620 colon. The experiment in a line: NCI-60 one-dose screen, 48 h (100 = growth as untreated, 0 = no growth, -100 = all killed). To be noted: 10 µM unless noted. Here is the method:
Growth inhibition of the SW-620 human tumor cell line is measured as a screen for anti-cancer activity. Cells are grown in 96 well plates and exposed to the test compound for 48 hours. Compounds are tested at a single concentration, which is 10^-5 M for most compounds. The reported endpoint is percent growth (GI% or GIPRCNT), where numbers from 0 - 100% represent growth inhibition, and numbers from -100% - 0 represent cell death. For example, a value of 40 represents 60% growth inhibition. A value of 0 means no net growth occurred over the course of the experiment. A value of -40 indicates 40% of cells at the beginning of the experiment died by the end of the experiment. A value of -100 means all cells are dead at the end of the experiment.
NCI-60 Human Tumor Cell Lines Screen was performed using the standard one-dose NCI protocol, which is described in more detail at https://dtp.cancer.gov/discovery_development/nci-60/default.htm.
Compounds with GIPRCNT values below 10 were considered active. Activity score was based on GIPRCNT using the following formula: […]
Score is 0 for GIPRCNT values of 100 or above, 50 for GIPRCNT values of 0, and 100 for GIPRCNT values of -100.
For the compound `Oc1ccc(CN2CCC(N3CCCCC3)CC2)c2cccnc12`, the growth was 30.2% (inactive).
Turning to `CCN1C(=O)N(CC)C2C1NN=c1s/c(=C\c3cccc([N+](=O)[O-])c3)c(=O)n12` (stereo not given), the growth was 21.1% (inactive).
For the compound `O=[N+]([O-])C1C(c2ccccc2)C12c1ccccc1-c1ccccc12` (stereo not given), the growth was 3.12% (active).
The result for `O=C1NCCC12CCN(c1c(Cl)cncc1-c1ccc(O)cc1)CC2` reads 99.6% (inactive).
Regarding `CS(=O)(=O)C1=CN(CCO)C(=O)N2CCCN=C12`, the growth is 93.4% (inactive).
`COc1ccc2c(O)c(/C=C3\N=Nc4ncccc43)oc2c1C[C@H]1CCNC[C@H]1F`: the growth was -15.5% (active).
For the compound `COC(=O)CCC(=O)C(=O)OC`, the growth is 29.9% [10 mM] (inactive).
As to `S=C1CCSC(=S)N1CCCN1C(=S)CCSC1=S`, the growth is 53% (inactive).
In the case of `Cc1ccc2c3c(c(=O)[nH]c2c1)C1(C(C#N)=C(N)O3)c2cc(Br)ccc2-c2ccc(Br)cc21`, the growth was -36.5% (active).
Take `CN1CCN(c2ccc(NC(=O)c3cncnc3Nc3ccc(OCc4ccccn4)c(Cl)c3)cc2)CC1`: the growth was 4.15% (active).
Regarding `Cc1ccc(-c2nc(N3CCNCC3)c3oc(-c4ccccc4)nc3n2)cc1`, the growth is -55.1% (active).
`O=C(/C=C/c1cn(-c2ccccc2)nc1-c1ccc([N+](=O)[O-])cc1)c1ccc(Cl)cc1`: the growth is -27.6% (active).
For the compound `COC(=O)[C@H]1CCCN1C[C@@H](O)CN1C(=O)/C(=C\c2cc(OC)c(OC)c(OC)c2)c2ccccc21`, the growth is 95.7% (inactive).
On to `O=C(CCCCC1CCSS1)Nc1ncnc2n[nH]c(-c3ccc(Oc4ccccc4)cc3)c12` (stereo not given), for which the growth is 111% (inactive).
In the case of `C/C(Nc1ccc(Cl)c(Cl)c1)=C1\CCOC1=O`, the growth is 111% (inactive).
As to `O=C(O)c1ccc(-n2cc(/C=N/Nc3ccc(F)cc3)c(-c3cc4ccccc4oc3=O)n2)cc1`, the growth was 64.5% (inactive).
Consider `CCOC(=O)c1c(C)c2c(n1C)CSc1cc(C(=O)c3ccccc3)c(=O)[nH]c1-2`, for which the growth is 93.8% [100 µM] (inactive).
Consider `CCOC(=O)CSc1ncnc2c1c(-c1ccccc1)c(-c1ccccc1)n2-c1ccc(C)cc1`, for which the growth was 81.2% (inactive).
The result for `COc1ccc(-c2nc3c(c(-c4ccccc4)nn3-c3ccccc3)c(-c3ccc(N4CCN(C)CC4)cc3)c2C#N)cc1` reads 85.6% (inactive); that for `CN1CCN(C(=O)c2ccc(NC(=O)Nc3ccc(-c4nc(N5CCOCC5)c5cccn5n4)cc3)cc2)CC1`, 11% (inactive); that for `CCOC(=O)c1c(C)nc2c(c1N)CC(=O)N2Cc1cc(F)cc(Cl)c1`, 103% (inactive).
For the compound `COC(=O)c1cc(-c2ccc(S(C)(=O)=O)cc2)[nH]c1N/N=C/c1c(Cl)cccc1Cl`, the growth was 15% (inactive).
For the compound `COc1ccc(-c2ccc3cnc4sc(-c5ccc(OC)cc5)nc4c3n2)cc1`, the growth is 112% (inactive).
For `O=c1c2cc(-c3ccccc3)sc2nc2sc(-c3ccccc3)nn12`, the growth was 103% (inactive).
With `COc1cc(-c2cc(-c3ccc(N(C)C)cc3)nc(N3CCC(O)CC3)c2C#N)cc(OC)c1OC` the figure was 21.1% (inactive); with `O=S(=O)(Nc1ccc(Cl)cc1)c1ccc(-c2cnc(C3CC3)o2)cc1`, 17.4% (inactive).
On to `COc1cc(N2C(=O)[C@H](O)C2c2ccc(SC)cc2)cc(OC)c1OC` (stereo not given in full), for which the growth is 23.7% (inactive).
Take `O=C(OCc1ccc2cccc(O)c2n1)N1CCN(C(=O)c2cc3cc(F)ccc3[nH]2)CC1`: the growth is -62.8% (active).
In the case of `c1ccc(CNc2c3ccccc3nc3ccccc23)cc1`, the growth is 24.5% (inactive).
Take `O=C1/C(=C/c2cccs2)SC(=S)N1CCCN1CCOCC1`: the growth is 101% (inactive).
As for `COc1cc(CNC(=O)CCCC/C=C/C(C)C)ccc1OCc1nnc(Nc2ccc([N+](=O)[O-])cc2)o1`, the growth is 67.3% (inactive).
Regarding `O=c1oc2ccccc2cc1C1=NN=C(SCc2ccccc2)SC1`, the growth was 106% (inactive).
Regarding `CC(=O)N1N=C(c2ccc(Nc3nc(Nc4ccc(Cl)cc4)nc(Nc4ccc(Cl)cc4)n3)cc2)CC1c1ccco1` (stereo not given), the growth was 114% (inactive).
As to `CNC(=O)c1cc(Oc2ccc3nc(NC(C)=O)sc3c2)ccn1`, the growth is 112% (inactive).
In the case of `O=C(CSc1nc(-c2ccccc2)[nH]c1S(=O)(=O)c1ccccc1)NC1CC1`, the growth is 104% (inactive).
For the compound `CO/N=C(/C)c1ccc(NC(=O)CSc2nnc(-c3ccncc3)n2-c2ccccc2)cc1`, the growth was 84.2% (inactive).
For `N#CCSc1nnc2n(Cc3ccccc3)c(=O)c3c4c(sc3n12)CCCC4`, the growth was 109% (inactive).
Regarding `OB(O)c1cccc(-c2nc3ccc4[nH]ncc4c3c3c2CCCC3)c1`, the growth was 29.9% (inactive).
Take `CCOC(=O)c1nc(Nc2ccc(NC(=O)Nc3ccc(F)cc3)cc2)c2ccccc2n1`: the growth was 96.9% (inactive).
With `COc1cc(-c2csc(NC(=O)c3cc(-n4cnc(C)c4)cc(C(F)(F)F)c3)n2)cc(OC)c1OC` the figure was 77.9% (inactive).

The values are drawn from PubChem BioAssay (NCI).
